Test [1] is described as follows: IUF_NPC2c_oligodendrocyte_migration_120hr: Leibniz Research Institute for Environmental Medicine (IUF) 120-hour Neural Progenitor Cell Migration Assay for Oligodendrocyte Migration (NPC2c) (AID 2284297).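 Also: O4-positive oligodendrocyte migration distance divided by radial glia migration distance.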 Summed up:
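Human fetal cortex-derived neural progenitor spheres (0.3 mm) were plated on poly-D-lysine/laminin in N2 differentiation medium and exposed to 7 concentrations for 120 h, with half-medium renewal at day 3. Oligodendrocyte migration distance was normalized to radial glia migration, relative to DMSO.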

Test [2] in a line: IUF_NPC2a_radial_glia_migration_120hr: Leibniz Research Institute for Environmental Medicine (IUF) 120-hour Neural Progenitor Cell Migration Assay for Radial Glia Migration (NPC2a) (AID 2284298). Summed up: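 Single 0.3 mm primary human fetal-cortex (GW 16-19) NPC spheres were plated on poly-D-lysine/laminin in N2 differentiation medium and exposed from day 0 for 120 h, half-medium refreshed day 3. Migration distance came from Hoechst nuclei-density imaging, relative to DMSO.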

A short description of test [3]: IUF_NPC2a_radial_glia_migration_72hr: Leibniz Research Institute for Environmental Medicine (IUF) 72-hour Neural Progenitor Cell Migration Assay for Radial Glia Migration (NPC2a) (AID 2284299). Summed up: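 Human fetal cortex (GW 16-19) neural progenitor spheres, 0.3 mm, plated on poly-D-lysine/laminin in N2 differentiation medium with compound from day 0. Radial glia migration distance (um, sphere core edge to migration edge) measured manually in four directions on 72 h brightfield images; well mean used.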

The nature of test [4]: IUF_NPC2b_neuronal_migration_120hr: Leibniz Research Institute for Environmental Medicine (IUF) 120-hour Neural Progenitor Cell Migration Assay for Neuron Migration (NPC2b) (AID 2284300). In short, it runs like this: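 Primary human fetal cortex neural progenitor spheres (0.3 mm) plated on poly-D-lysine/laminin in N2 differentiation medium, exposed 120 h with half-medium refresh at day 3. TUBB3-stained neuron distance from sphere core, normalized to radial glia migration, versus DMSO.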

Test [5] can be described thus: IUF_NPC3_neuronal_differentiation_120hr: Leibniz Research Institute for Environmental Medicine (IUF) 120-hour Neuronal Differentiation Assay (NPC3) (AID 2284301). Summed up: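 Human fetal (GW 16-19) neural progenitor spheres (0.3 mm) plated on poly-D-lysine/laminin in N2 differentiation medium, exposed 120 h at 37C with half-medium renewal day 3; 7 concentrations. TUBB3+ cells as % of Hoechst nuclei, CNN-identified; DMSO baseline.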

Test [6] is described as follows: IUF_NPC4_neurite_length_120hr: Leibniz Research Institute for Environmental Medicine (IUF) 120-hour Neuronal Morphology Assay for Neurite Length (NPC4) (AID 2284302). In short, it runs like this: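 Human fetal neural progenitor spheres (0.3 mm) plated on poly-D-lysine/laminin in N2 differentiation medium, exposed from day 0 for 120 h with half-medium refresh at day 3, 37C. Mean neurite length (um) of TUBB3-positive neurons from skeletonized immunostaining images; DMSO ≤0.1%.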

Test [7] is described as follows: IUF_NPC4_neurite_area_120hr: Leibniz Research Institute for Environmental Medicine (IUF) 120-hour Neuronal Morphology Assay for Neurite Area (NPC4) (AID 2284305; active = hit-call score of the fitted dose curve at least 0.9, where 1 is the maximum). Summed up:
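Human fetal neural progenitor spheres (0.3 mm) plated on poly-D-lysine/laminin in N2 differentiation medium, exposed 120 h (7 concentrations, DMSO ≤0.1%, half-medium refresh day 3). Fixed, TUBB3 immunostained; mean neurite area per neuron by Omnisphero skeletonization.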

Test [8] is described as follows: IUF_NPC5_oligodendrocyte_differentiation_120hr: Leibniz Research Institute for Environmental Medicine (IUF) 120-hour Oligodendrocyte Differentiation Assay (NPC5) (AID 2284304; active = hit-call score of the fitted dose curve at least 0.9, where 1 is the maximum;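 also: primary human fetal neural progenitor spheres plated to migrate and differentiate; share of O4-positive cells among Hoechst nuclei found by CNN image analysis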). In short, it runs like this:
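Primary human fetal (GW 16-19) neural progenitor spheres (0.3 mm) plated on poly-D-lysine/laminin in N2 differentiation medium, exposed from day 0 for 120 h with half-medium refresh at day 3; O4-positive cells as percent of Hoechst nuclei, CNN-identified, versus DMSO.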

Inconclusive results are not listed. The source made the active and inactive calls. The calls were made as follows, unless noted: active = hit-call score of the fitted dose curve at least 0.9, where 1 is the maximum; inactive = score below 0.9.

The term AC50 denotes the midpoint of the concentration-response curve, whichever way the signal moves. As to `COP(=O)(OC)O/C(=C\Cl)c1cc(Cl)c(Cl)cc1Cl`, the concentration at half-maximal activity (AC50) was 603 nM (active) in test [1]; 638 nM (active) in test [2]; 1030 nM (active) in test [3]; 785 nM (active) in test [4]; 988 nM (active) in test [5]; 466 nM (active) in test [6]. The AC50 in test [7] was 675 nM (active).

Regarding `CCOP(=S)(OCC)Oc1nc(Cl)c(Cl)cc1Cl`, the compound was called inactive in test [1], in test [2], in test [3], in test [4], in test [5] and in test [6]. The outcome in test [8] and in test [7] was inactive.

The values are drawn from PubChem BioAssay (EPA / NIEHS).
